From PubChem BioAssay (EPA / NIEHS)
Results filed as inconclusive are left out. A structure can be active in one record and inactive in another. The source made the active and inactive calls. How the source made its calls, unless noted: active means hit-call score of the fitted dose curve at least 0.9, where 1 is the maximum; inconclusive means response in the unintended direction; inactive means score below 0.9.

Experiments:
[1] = read-out: Cellular tumor antigen p53 (Homo sapiens) (UniProt P04637); assay: LTEA_HepaRG_TP53: Life Technologies and Expression Analysis (LTEA) Assay for Tumor Protein P53 (TP53) using HepaRG (AID 2283537; active means hit-call score of the fitted dose curve at least 0.9, where 1 is the maximum; inactive means score below 0.9); settings: mRNA level, 48 h; actives raise or lower the signal
Summary of the method: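 Gain or loss of TP53 mRNA signal is scored relative to 0.5% DMSO after 48 h chemical treatment of HepaRG liver cells, tested in duplicate at eight half-log concentrations up to 100 uM.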

[2] = read-out: UDP glucuronosyltransferase (UGT1A1), UGT1A1 (gene 54658); assay: LTEA_HepaRG_UGT1A1: Life Technologies and Expression Analysis (LTEA) Assay for UDP glucuronosyltransferase (UGT1A1) using HepaRG (AID 2283538; active means hit-call score of the fitted dose curve at least 0.9, where 1 is the maximum; inactive means score below 0.9); settings: mRNA level, 48 h; actives raise or lower the signal
Summary of the method: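 mRNA induction or loss of UGT1A1, by TaqMan qRT-PCR, in duplicate HepaRG wells after 48 h exposure to half-log dilutions topping at 100 uM; DMSO (0.5%) served as baseline.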

[3] = read-out: UDP glucuronosyltransferase (UGT1A6), UGT1A6 (gene 54578); assay: LTEA_HepaRG_UGT1A6: Life Technologies and Expression Analysis (LTEA) Assay for UDP glucuronosyltransferase (UGT1A6) using HepaRG (AID 2283539; active means hit-call score of the fitted dose curve at least 0.9, where 1 is the maximum; inactive means score below 0.9); settings: mRNA level, 48 h; actives raise or lower the signal
Summary of the method: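 qRT-PCR readout of UGT1A6 mRNA (normalized to ACTB/GAPDH/POLR2A) in differentiated HepaRG cells after 48 h chemical exposure; 8 concentrations, top 100 uM, half-log steps, 0.5% DMSO. Bidirectional curve fit relative to DMSO baseline.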

[4] = LTEA_HepaRG_LDH_cytotoxicity: Cytotoxicity Assessment in the Life Technologies and Expression Analysis (LTEA) Assay (AID 2283563);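 on AC50: LDH activity released into spent culture medium as a marker of cell death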
Summary of the method: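 HepaRG (human liver line), 48 h exposure, 8-pt half-log series from 100 uM, 0.5% DMSO vehicle, duplicates. Read-out: LDH in spent medium. Positive-direction fit vs DMSO baseline.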

[5] = ATG_XTT_Cytotoxicity: Cytotoxicity Assessment in the Attagene TRANS-FACTORIAL HepG2 Assay (AID 2283584)
Summary of the method: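 XTT readout of cell number in transfected HepG2 cells, 24 h post-dosing; DMSO serves as negative control and baseline, with activity taken as loss of viability signal.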

[6] = TOX21_p53_BLA_p2_viability: Viability Assessment in the Tox21 HCT-116 p53 Agonism Beta-lactamase Assay, Phase 2 (AID 2283591);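 further: actives lower the ATP signal meaning cytotoxicity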
Summary of the method: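 HCT-116 p53-bla cells (4000/well) rested 5 h at 37C, then received compounds in DMSO (217-fold dilution) for 16 h at 37C, 5% CO2. After the CCF4 read, CellTiter-Glo was added; ATP luminescence was read after 30 min at room temperature.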

[7] = target: Cellular tumor antigen p53 (Homo sapiens) (UniProt P04637); assay: TOX21_p53_BLA_p3_ratio: Tox21 HCT-116 p53 Agonism Beta-lactamase Assay, Ratio, Phase 3 (AID 2283596)
Sequence of Cellular tumor antigen p53 (Homo sapiens) (P04637 whole entry, looked up): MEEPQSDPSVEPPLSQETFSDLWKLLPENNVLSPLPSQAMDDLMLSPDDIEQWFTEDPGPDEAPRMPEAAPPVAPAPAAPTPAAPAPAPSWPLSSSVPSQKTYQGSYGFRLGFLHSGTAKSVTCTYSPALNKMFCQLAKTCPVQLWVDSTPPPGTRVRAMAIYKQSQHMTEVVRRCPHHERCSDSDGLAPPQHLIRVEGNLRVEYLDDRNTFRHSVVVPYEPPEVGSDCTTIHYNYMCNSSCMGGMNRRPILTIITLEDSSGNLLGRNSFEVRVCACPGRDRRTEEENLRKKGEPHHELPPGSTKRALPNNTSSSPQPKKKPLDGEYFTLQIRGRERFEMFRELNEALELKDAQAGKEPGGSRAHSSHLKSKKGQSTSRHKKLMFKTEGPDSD
Summary of the method: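 Cells were seeded at 4000/well, rested 5 h at 37C, then dosed with DMSO compound solutions (217-fold dilution) for 16 h. CCF4-AM substrate was loaded for 2 h at room temperature, and the 460/530 nm emission ratio was fitted for gain of signal versus DMSO.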

[8] = read-out: X-box binding protein 1 (XBP1), XBP1 (gene 7494); assay: LTEA_HepaRG_XBP1: Life Technologies and Expression Analysis (LTEA) Assay for X-box binding protein 1 (XBP1) using HepaRG (AID 2283540; active means hit-call score of the fitted dose curve at least 0.9, where 1 is the maximum; inactive means score below 0.9); settings: mRNA level, 48 h; actives raise or lower the signal
Summary of the method: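 HepaRG, 48 h exposure, 8-pt half-log CRC top 100 uM, 0.5% DMSO vehicle, duplicates. Readout: TaqMan qRT-PCR of XBP1 mRNA, housekeeping-normalised (ACTB/GAPDH/POLR2A); bidirectional fit vs DMSO baseline.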

[9] = target: Cellular tumor antigen p53 (Homo sapiens) (UniProt P04637); assay: TOX21_p53_BLA_p2_ratio: Tox21 HCT-116 p53 Agonism Beta-lactamase Assay, Ratio, Phase 2 (AID 2283592)
Summary of the method: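 Readout: blue/green (460/530 nm) FRET emission ratio after 2 h CCF4-AM loading at room temperature, excitation 405 nm. HCT116 p53 bla cells, 16 h compound exposure at 37C, 5% CO2; agonist direction fitted against DMSO baseline.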

[10] = TOX21_p53_BLA_p3_viability: Viability Assessment in the Tox21 HCT-116 p53 Agonism Beta-lactamase Assay, Phase 3 (AID 2283593);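 further: cells exposed to compound for 16 h before reading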
Summary of the method: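 HCT-116 cells (4000/well) rested 5 h at 37C, then got DMSO compounds by pin tool (217-fold dilution) for 16 h at 37C, 5% CO2. After the bla read, CellTiter-Glo was added and luminescence read at 30 min, room temperature.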

Measured: AC50

COc1ccc(C(=CC(=O)N2CCOCC2)c2ccc(Cl)cc2)cc1OC
active: [2] 11.1 µM
not listed: [8] | [9] | [10]
inactive: all other assays above

CNC(=O)ON=C(SC)C(=O)N(C)C
not listed: [5]
inactive: all other assays above

CON=C(C(=O)OC)c1ccccc1CON=C(C)c1cccc(C(F)(F)F)c1
active: [2] 6.06 µM | [9] 1.25 µM | [7] 3.12 µM
not listed: [5]
inactive: all other assays above

CC1(C(=O)Nc2ccc(O)c(Cl)c2Cl)CCCCC1
not listed: [5]
inactive: all other assays above

COP(=O)(OC)C(O)C(Cl)(Cl)Cl (stereo unspecified)
active: [2] 0.0534 µM | [3] 0.103 µM
not listed: [5]
inactive: all other assays above

CCC(=O)Nc1ccc(Cl)c(Cl)c1
active: [2] 26.7 µM | [9] 88 µM | [7] 72.7 µM
inactive: [1] | [3] | [4] | [5] | [6] | [9] | [10] | [7]

CSc1nnc(C(C)(C)C)c(=O)n1N
active: [2] 9.92 µM
not listed: [5] | [6]
inactive: all other assays above

CC(COc1ccc(Oc2ccccc2)cc1)Oc1ccccn1 (stereo unspecified)
inactive: [1] | [3] | [4] | [6] | [9]
active: [2] 8.3 µM

CCC(=NOC/C=C/Cl)C1=C(O)CC(C2CCOCC2)CC1=O (stereo unspecified)
not listed: [5] | [7] | [9]
inactive: all other assays above

CCC(CC)Nc1c([N+](=O)[O-])cc(C)c(C)c1[N+](=O)[O-]
active: [2] 28.2 µM
inactive: all other assays above

CNC(=O)ON=C(C)SC
inactive: [1] | [2] | [3] | [4]

CC(C)N(C(=O)SCC(Cl)=C(Cl)Cl)C(C)C
not listed: [5]
inactive: all other assays above

C#CCC1=C(C)C(OC(=O)C2C(C=C(C)C)C2(C)C)CC1=O (stereo unspecified)
active: [6] 45.8 µM | [9] 86.7 µM
inactive: all other assays above

C[Si](Cn1cncn1)(c1ccc(F)cc1)c1ccc(F)cc1
active: [2] 66.3 µM | [3] 50 µM | [8] 90 µM | [4] 33.4 µM | [6] 23.1 µM
inactive: [1] | [6] | [9] | [10] | [7]

CCc1cccc(C)c1N(C(=O)CCl)C(C)COC (stereo unspecified)
active: [2] 20.5 µM
not listed: [8]
inactive: all other assays above

CC(=NC#N)N(C)Cc1ccc(Cl)nc1
active: [2] 50 µM
not listed: [5]
inactive: all other assays above

Cc1nn(-c2cc(NS(C)(=O)=O)c(Cl)cc2Cl)c(=O)n1C(F)F
active: [2] 18.4 µM
not listed: [5] | [6] | [10]
inactive: all other assays above

CCCOCC(=Nc1ccc(Cl)cc1C(F)(F)F)n1ccnc1
active: [1] 86.9 µM | [2] 3.03 µM | [3] 69 µM | [4] 78.9 µM | [6] 23.7 µM | [9] 39.9 µM | [10] 35.4 µM | [7] 68.1 µM
inactive: [5]

COP(=O)(OC)SCn1c(=O)oc2cc(Cl)cnc21
inactive: [1] | [8] | [9]
active: [2] 9.92 µM | [3] 9.92 µM | [4] 74.2 µM | [7] 49.1 µM

CCCCOC(=O)[C@@H](C)Oc1ccc(Oc2ccc(C#N)cc2F)cc1
active: [2] 49.8 µM
inactive: [1] | [3] | [4] | [6] | [9]

CN1COCN(Cc2cnc(Cl)s2)C1=N[N+](=O)[O-]
not listed: [5] | [6] | [7]
inactive: all other assays above

CCOC(=O)COc1cc(-c2nn(C)c(OC(F)F)c2Cl)c(F)cc1Cl
active: [2] 50 µM
not listed: [5] | [9]
inactive: all other assays above

COc1cccc(C(=O)NN(C(=O)c2cc(C)cc(C)c2)C(C)(C)C)c1C
active: [2] 2.32 µM
not listed: [5] | [7]
inactive: all other assays above

CCOP(=S)(OCC)Oc1cc(C)nc(C(C)C)n1
active: [2] 10.5 µM | [10] 49.5 µM | [7] 67.9 µM
inactive: [1] | [3] | [8] | [4] | [6] | [9] | [10] | [7]

CCOP(=S)(OCC)Oc1ccc2c(C)c(Cl)c(=O)oc2c1
active: [2] 3.4 µM
not listed: [8]
inactive: all other assays above

Cc1cc(C2CC2)nc(Nc2ccccc2)n1
active: [2] 50 µM | [4] 73.7 µM | [6] 62.2 µM
not listed: [5]
inactive: all other assays above

C#CC(C)(C)NC(=O)c1cc(Cl)cc(Cl)c1
active: [2] 13 µM
not listed: [8]
inactive: all other assays above

CCOP(=O)(NC(C)C)Oc1ccc(SC)c(C)c1 (stereo unspecified)
active: [2] 50 µM
inactive: all other assays above

CCNc1nc(Cl)nc(NC(C)(C)C#N)n1
active: [2] 3.53 µM
not listed: [5] | [7] | [9]
inactive: all other assays above

CCCOc1nn(C(=O)NS(=O)(=O)c2ccccc2C(=O)OC)c(=O)n1C
inactive: [1] | [2] | [3] | [4]

COP(=O)(NC(C)=O)SC (stereo unspecified)
not listed: [5]
inactive: all other assays above
